# Over roughly 110,000 compounds, “z-score” has its median near -0.1; the highest 2% begin near 2. Shown is part of a subset that was picked to be rich in the highest values. The source made the active and inactive calls.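 The calls were made as follows: active = z-score in the third read window above 3 or below -3; inactive = the rest.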
# Target: Metabotropic glutamate receptor 8 (Rattus norvegicus) (UniProt P70579)
# Test: mGluR8 Gi/Go-coupled signaling modulation – cell-based, rat, thallium flux, HTS, primary screen (AID 488969)
# Details: HEK293 rat mGluR8, GIRK (G protein-gated inwardly rectifying potassium channel) thallium flux, FluoZin2; at 10 µM; stronger effect = higher value; submaximal glutamate (EC20) added with thallium
# Metabotropic glutamate receptor 8 (Rattus norvegicus), sequence (P70579 whole entry, looked up): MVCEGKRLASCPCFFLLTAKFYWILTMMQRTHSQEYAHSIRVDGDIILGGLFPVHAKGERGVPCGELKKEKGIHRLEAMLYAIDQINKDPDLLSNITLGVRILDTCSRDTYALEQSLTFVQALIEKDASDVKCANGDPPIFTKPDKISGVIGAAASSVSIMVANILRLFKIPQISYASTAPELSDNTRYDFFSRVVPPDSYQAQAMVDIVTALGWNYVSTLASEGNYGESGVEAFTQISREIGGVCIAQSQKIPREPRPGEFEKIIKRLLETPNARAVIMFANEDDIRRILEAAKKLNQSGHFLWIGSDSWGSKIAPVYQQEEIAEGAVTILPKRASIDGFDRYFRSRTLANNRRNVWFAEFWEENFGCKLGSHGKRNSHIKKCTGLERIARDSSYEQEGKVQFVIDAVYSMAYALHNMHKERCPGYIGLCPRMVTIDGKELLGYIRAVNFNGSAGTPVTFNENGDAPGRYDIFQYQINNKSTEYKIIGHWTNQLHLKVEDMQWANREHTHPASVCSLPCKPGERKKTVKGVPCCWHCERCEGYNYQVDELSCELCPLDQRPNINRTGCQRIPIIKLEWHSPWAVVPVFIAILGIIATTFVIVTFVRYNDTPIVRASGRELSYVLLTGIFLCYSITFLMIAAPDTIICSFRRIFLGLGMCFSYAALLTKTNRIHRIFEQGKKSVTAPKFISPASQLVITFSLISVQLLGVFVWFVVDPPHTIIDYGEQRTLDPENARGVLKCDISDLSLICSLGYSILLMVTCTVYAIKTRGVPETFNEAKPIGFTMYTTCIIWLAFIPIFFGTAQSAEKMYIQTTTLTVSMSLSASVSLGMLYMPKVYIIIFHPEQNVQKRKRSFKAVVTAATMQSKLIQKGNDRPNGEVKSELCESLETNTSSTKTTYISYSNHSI
row,SMILES,z-score
1,Cc1ccc(C)c(NC(=S)c2nc3ccccc3s2)c1,8.98 (active)
2,O=C(NC(=S)N1CCOCC1)C12CC3CCC(CC(C3)C1)C2,0.454
3,CCNC(=S)N1CCN(c2ccc([N+](=O)[O-])cc2)CC1,0.99
4,CCN1C(=O)c2cccc3cccc1c23,-0.389
5,CC(C)NC(=O)/C(=N\O)c1ccccc1,0.0549
6,O=C(NCc1ccc(Cl)cc1)C1C2C=CC3(CN(Cc4cccnc4)C(=O)C13)O2 (centres undefined),0.82
7,O=C(COC(=O)c1ccccc1NC(=O)c1ccccc1)c1ccc([N+](=O)[O-])cc1,-0.202
8,CS(=O)(=O)N(CC(=O)NCc1ccncc1)c1ccc(Cl)c(Cl)c1,-0.214
9,Cc1ccccc1NC(=O)Nc1ccccc1Br,-0.375
10,CC1CSc2ccccc2NC1=S (centres undefined),3.72 (active)
11,CCn1c(/C=C2\C(=O)Nc3ccccc32)nc2ccccc2c1=O,-0.221
12,CC(=O)c1cccc(NC(=O)CSc2nnc(-c3cccnc3)o2)c1,0.059
13,CCOc1ccc2c(c1)C(C)=CC(C)(C)N2C(=O)Nc1ccccc1F,-0.0976
14,CN(C)CCN1C(=O)c2oc3ccccc3c(=O)c2C1c1ccc(F)cc1 (centres undefined),1.86
15,O=C(NC1CCCC1)C(c1ccccc1)N(C(=O)c1ccno1)c1ccccc1 (centres undefined),0.315
16,Cc1cccc2sc(NC(=O)Cn3cccc3)nc12,13.9 (active)
17,O=C1NC(=O)/C(=C\c2ccc(Sc3ccc(Cl)cc3)o2)N1,-0.263
18,CCOC(=O)c1cc(CC)sc1NC(=O)c1ccc(N2C(=O)CCC2=O)cc1,-0.383
19,COc1ccc(C(C#N)N2N=C(c3ccccc3)CC2c2ccccc2)cc1OC (centres undefined),0.0225
20,O=C(O)CC1C(=O)NCCN1Cc1ccc(F)c(F)c1 (centres undefined),-0.183
21,CCNc1nnc(-c2ccc(C)cc2)o1,2.74
22,COc1ccccc1N1CCN(C(=O)CCCN2C(=O)c3cccc4cccc(c34)C2=O)CC1,-0.334
23,COc1ccc(C/C(C)=N/NC(=S)Nc2ccccc2)cc1,5.19 (active)
24,CCCOC(=O)NC(CC)COC(=O)Nc1cccc(C)c1C (centres undefined),3.15 (active)
25,COCCCNCC1C(Oc2ccc(Cl)cc2)C(=O)N1c1ccccc1C (centres undefined),0.258

row,SMILES,z-score
1,O=c1c(-c2ccccc2)nc(-c2ccccc2)cn1O,2.86
2,CCOC(=O)N1CCN(C(=O)CCCn2c(=S)[nH]c3ccccc3c2=O)CC1,-0.357
3,CNC(=S)NNC(=O)Cc1ccc(O)cc1,0.306
4,Cc1cc(C(=O)N2CCN(CCc3ccccc3)CC2)no1,8.2 (active)
5,COc1cc2c(cc1NC(=O)Nc1ccccc1)oc1ccccc12,-0.0976
6,COc1cc(C(=O)OCC(=O)Nc2ccc3c(c2)OC(F)(F)O3)ccc1OCc1c(C)noc1C,-0.513
7,CCn1c(Cc2ccc(OC)cc2)nnc1SCC(=O)N1CCN(c2ccccc2)CC1,0.352
8,CC(=O)c1ccc(NC(=S)N2CC(C)CC(C)C2)cc1 (centres undefined),-0.208
9,CCCNC(=O)C/C(C)=N/NC(=O)COc1ccc(C)cc1Br,-0.101
10,CC(=O)/C(=N\Nc1cccc(Cl)c1)Sc1cccc2cccnc12,0.635
11,COCCn1c(SCc2nc(N)nc(Nc3ccccc3C)n2)nc2ccccc2c1=O,-0.279
12,O=C(NC(=S)Nc1cc([N+](=O)[O-])ccc1Cl)c1ccccc1,12.9 (active)
13,C=CCn1c(=N)n(CC(O)COc2ccccc2OC)c2ccccc21 (centres undefined),1.12
14,Fc1ccccc1NC(=S)NN(Cc1ccccc1)c1ccccc1,5.03 (active)
15,O=C(CNC(=O)c1ccccc1)NCC1COc2ccccc2O1 (centres undefined),0.11
16,COc1ccc(-c2nnn(CC(=O)N(C3CCCCC3)C(C)C(=O)NC3CCCC3)n2)cc1OC (centres undefined),1.3
17,O=C(CSc1nccc2ccccc12)N1CCN(c2ccccn2)CC1,-1.6
18,O=C(Cn1c(=O)oc2cc(S(=O)(=O)N3CCCCCC3)ccc21)NC1CCCCCCC1,-0.034
19,O=C(NCc1ccc(Cl)cc1)C(=O)NCC1OCCN1C(=O)c1cccs1 (centres undefined),-0.152
20,Cc1cc(C(F)F)n2nc(C(=O)Nc3ccc(S(=O)(=O)N4CCCC4)cc3)nc2n1,-0.187
21,CN(C)c1cccc(C(=O)Nc2ccc3nc4n(c(=O)c3c2)CCCCC4)c1,-0.303
22,Cc1nnc(SCC(=O)Nc2ccccc2N2CCOCC2)s1,-0.0127
23,CCC1CCCCN1CC(=O)c1c(C)[nH]c2ccccc12 (centres undefined),-0.699
24,Cc1ccc(NC(=S)NCc2ccccc2)cc1[N+](=O)[O-],3.51 (active)
25,Cc1ccc(-c2cn(-c3ccccc3)c(SCC(N)=O)n2)cc1C,-1.06

row,SMILES,z-score
1,Cc1cccc(N2CCN(C(=O)Cn3sc4nc(C)cc(C)c4c3=O)CC2C)c1 (centres undefined),0.149
2,COC(=O)c1cc2sc(Cl)cc2n1Cc1nc(-c2cccc(C)c2)oc1C,-0.256
3,CCNC(=S)Nc1scc(-c2ccccc2)c1C(=O)OCC,6.92 (active)
4,CCC1CCCCN1C(=O)CSc1nc2c([nH]c3ccccc32)c(=O)n1C (centres undefined),0.357
5,COc1ccc(N2C(=O)/C(=C/c3cccs3)NC2=S)cc1,1.07
6,CCCCNC(=S)NC(=O)c1ccc(Cl)cc1Cl,3.01 (active)
7,COc1ccc(/C=C2\C(=O)N(c3c(Cl)cc(Cl)cc3Cl)N=C2NC(=O)c2cccc([N+](=O)[O-])c2)cc1,-0.0535
8,O=C1NC(=S)S/C1=C/c1ccc(N2CCOCC2)o1,0.253
9,CCOc1ccc2c(c1)n(CO)c(=S)n2CO,0.0706
10,CC(CCc1ccccc1)NC(=O)Cc1ccc([N+](=O)[O-])cc1 (centres undefined),-1.51
11,CN1C(=O)c2oc3ccccc3c(=O)c2C1c1ccccn1 (centres undefined),8.59 (active)
12,COc1ccc(CNC(=O)CSCc2cccc(Cl)c2)cc1,-0.235
13,O=C(Cn1ccc2ccccc2c1=O)N1CCN(Cc2ccc3c(c2)OCO3)CC1,0.477
14,COc1cc(/C=C(\C#N)C(N)=O)ccc1OS(=O)(=O)c1ccc(C)cc1,-0.309
15,CNc1ccc(Br)cc(C(=O)/C=C/c2ccc(OC)cc2)c1=O,0.019
16,CC1CCCCN1S(=O)(=O)c1ccc(NC(=O)c2cccs2)cc1 (centres undefined),-0.377
17,CC(=O)Nc1ccc(NC(=O)CSc2ccc(C)cc2)cc1,0.00682
18,O=C(CN1CCc2ccccc21)NC(=O)NCc1ccco1,0.562
19,Cc1cccc(-c2n[nH]c(=S)n2Cc2ccccc2)c1,1.74
20,CC(=O)c1ccc(NC(=O)CCn2c(=O)oc3ccccc32)cc1,-0.318
21,Cc1cc(Br)ccc1NC(=S)Nc1cccc([N+](=O)[O-])c1,0.848
22,CCn1c2ccccc2c2nnc(SCC(=O)OCN3C(=O)c4ccccc4C3=O)nc21,-0.087
23,Clc1cccc(CSc2nnc(-c3ccccn3)n2Cc2ccco2)c1,3.12 (active)
24,Fc1ccccc1/C=N/NC(=S)Nc1ccc(Cl)cc1Cl,3.47 (active)

# From PubChem BioAssay AID488969 (Vanderbilt High Throughput Screening Facility, 2010)
